Several values for one entry are separate records, joined by “and”; a condition that tells them apart may be missing. Identical values can stand only once. Inconclusive results are not listed. Where a call stands in place of a potency, no number is given. Activity calls are given as the source filed them. Calls come from the whole dose curve; as a rule, active = well fitted inhibition curve with a large enough effect; inconclusive = small, poorly fitted or top-dose-only effect; inactive = flat fitted curve, though single readings scatter.
Assay: Secondary Assay for lipid storage modulators: Cytotoxcity for probe SAR
Details: Drosophila S3 cells viability, CellTiter-Glo luminescence, 24 h, with oleic acid added (1 µL, 400 µM); series mostly up to 46.1 µM
Excerpt: NIH Molecular Libraries Probe Production Centers Network [MLPCN] NIH Chemical Genomics Center [NCGC] MLPCN Grant: 1 R03 MH085686-01 Assay Submitter (PI): Beller, Mathias; Max-Planck-Institut fur Biophysikalische Chemie, Germany. NCGC Assay Overview: Storing lipids as a reservoir for energy or the anabolism of elementary metabolites is a common feature of probably all cells and is conserved from bacteria to humans. The universal cellular lipid storage organelle is the so-called lipid storage droplet (LD). Although ubiquitous, LDs share a simple structure composed of a hydrophobic core that harbors the storage lipids, which is shielded by a droplet-specific phospholipid monolayer to which proteins are attached. The current model of LD biogenesis involves an incorporation of the lipid core into the membrane leaflets of the endoplasmic reticulum (ER) followed by a subsequent budding-like maturation of a LD, which ultimately pinches off. Once released, LD volume can increase by localized lipogenesis or fusion of existing droplet. Storage lipids are re-mobilized enzymatically by lipase activity. Lipase regulation in the adipocyte is heavily studied and involves multiple components including catecholamine signaling, the LD-associated proteins Perilipin and comparative gene identification (CGI-58) and at least two lipases named hormone sensitive lipase (HSL) and adipocyte triglyceride lipase (ATGL). LD regulation outside of the adipocyte is poorly understood and only few components are known. However, there is an urgent need to learn more about ectopic fat depots as mislocalized storage of lipids, for example in the liver or muscle, is an eminent health problem associated with insulin resistance or the metabolic syndrome. We developed a laser-scanning cytometer assay to enable 1,536-well screening and combined the results of the small molecules screen with an RNAi database based on lipid storage. The compound was tested here for cytotoxcity using CellTiter-Glo.
Assay Protocol Summary: Cytotoxcity assay was performed with embryonic Drosophila S3 cells (Bloomington Drosophila Genomics Resource Center [DGRC]). We dispensed 4 uL of cells at 1.25 x 10^6 cells/mL into Greiner solid white 1,536-well plates with a bottle-valve solenoid-based dispenser (Aurora) to obtain 5,000 cells/well. A total of 23 nL of compound solution of different concentrations were transferred to the assay plates using a Kalypsys pin tool equipped with a 1,536-pin array containing 10-nL slotted pins (FP1S10, 0.457-mm diameter, 50.8 mm long; V&P Scientific). One microliter of oleic acid (400 uM) was added, and the plate was lidded with stainless steel rubber gasket lined lids containing pinholes. After 24 hrs of incubation at 24 degrees Celsius and 95% humidity, 4 uL of CellTiter-Glo (Promega) was added to the wells. Luminescence was detected on the Perkin Elmer ViewLux.
For `Cc1ccc(-c2cnc(SCC(=O)Nc3nccs3)n2Cc2ccco2)cc1`, the Potency was “inactive”.
For `O=C(NC1CCCc2c1cnn2-c1ccc(F)cc1F)c1cccc(F)c1F` (stereo not given), the Potency was 14.1 µM (active).
With `CCOc1ccc(CCNC(=O)c2cc3sc(Cl)cc3n2CC)cc1OCC` the Potency was “inactive”.
With `CCOc1ccc(CCNC(=O)CN(C)C)cc1OCC` the Potency was “inactive”.
For `CCOc1ccc(CCNC(=O)C2COc3ccccc3O2)cc1OCC` (stereo not given), the Potency was “inactive”.
For `Cc1ccc(CC(=O)Nc2nc(-c3cccs3)cs2)cc1`, the Potency was “inactive”.
For `COc1ccc(Cl)cc1NC(=O)N1CCN(c2ccccn2)CC1`, the Potency was “inactive”.
In the case of `COc1ccc(CCNC(=O)c2cc3sccc3n2Cc2ccccc2)cc1OC`, the Potency is reported as “inactive”.
In the case of `O=C(Cc1cccs1)Nc1nc(-c2ccc3c(c2)CCC3)cs1`, the Potency is reported as “inactive”.
In the case of `Cc1cc(NC(=O)Nc2ccc(N(C)C)cc2)c2cc(F)cc(F)c2n1`, the Potency is reported as 12.5 µM (active).
For `CCOC(=O)C1CCN(C(=O)CNC(=O)Nc2ccccc2Cl)CC1`, the Potency was “inactive”.
In the case of `O=C(NC1CCCc2c1cnn2-c1ccc(F)cc1F)C1CCCCN1` (stereo not given), the Potency is reported as “inactive”.
In the case of `COc1ccc(-n2ncc3c2CCCC3NC(=O)c2cnc(C)cn2)cc1` (stereo not given), the Potency is reported as 15.8 µM (active).
In the case of `O=C(NC1CCCc2c1cnn2-c1ccc(F)cc1F)c1ccccn1` (stereo not given), the Potency is reported as 9.96 µM (active) and 8.88 µM (active).
With `COc1ccc(NC(=S)N2CCN(c3cccc(Cl)c3)CC2)c(OC)c1` the Potency was “inactive”.
With `Cc1cc(SCc2sc(-c3ccc(C(F)(F)F)cc3)nc2C)ccc1OCC(=O)O` the Potency was “inactive”.
With `COc1ccc(-c2cnc(SCC(=O)Nc3nc(C)cs3)n2Cc2ccco2)cc1` the Potency was “inactive”.
For `COc1ccc(Cl)cc1NC(=S)N1CCN(c2ccc(F)cc2)CC1`, the Potency was “inactive”.
In the case of `CCOc1ccc(CCNC(=O)C2=C(C)OCCO2)cc1OCC`, the Potency is reported as “inactive”.
With `Cc1cn(-c2cc(NC(=O)c3ccc(C)c(Nc4nccc(-c5cccnc5)n4)c3)cc(C(F)(F)F)c2)cn1` the Potency was “inactive”.
With `CCOc1ccc(NC(=O)NC2(C(=O)N3CCCCC3)CCCCC2)cc1` the Potency was “inactive”.
For `CCn1c(-c2ccc(C)cc2)cnc1SCC(=O)Nc1nc(C)cs1`, the Potency was “inactive”.
With `O=C(Nc1cccc2c1cnn2-c1ccc(F)cc1)c1ccccn1` the Potency was 0.888 µM (active).
In the case of `CCOc1ccc(CCNC(=O)c2cccc(C(=O)c3ccccc3)c2)cc1OCC`, the Potency is reported as “inactive”.
With `COc1ccc(Cl)cc1NC(=S)N1CCN(c2ccccc2)CC1` the Potency was “inactive”.
In the case of `CCOc1ccc(CCNC(=O)c2cc3ccccc3n2C)cc1OCC`, the Potency is reported as “inactive”.
In the case of `COc1ccccc1NC(=S)N1CCN(c2cc(Cl)ccc2C)CC1`, the Potency is reported as “inactive”.
For `COc1ccc(-c2csc(NC(=O)CSc3nnc(Nc4ccccc4)s3)n2)cc1`, the Potency was “inactive”.
For `CCOc1ccc(CCNC(=O)c2ccc(N3N=C(C)CC3=O)cc2)cc1OCC`, the Potency was “inactive”.
With `COc1ccc(CCNC(=O)c2cc3sc(C)cc3n2C)cc1OC` the Potency was “inactive”.
For `CCOc1ccc(CCNC(=O)C2CCCCC2)cc1OCC`, the Potency was “inactive”.
With `CCOC(=O)C1CCN(C(=O)C(C)(C)NC(=O)Nc2ccccc2Cl)CC1` the Potency was “inactive”.
In the case of `O=C(NC1CCCc2c1cnn2-c1cc(F)cc(F)c1)c1cccc2nccnc12` (stereo not given), the Potency is reported as “inactive”.
For `O=C(NCCc1ccc(O)c(O)c1)c1cc2sccc2n1Cc1ccccc1`, the Potency was “inactive”.
With `CCOc1ccc(CCNC(=O)c2ccccn2)cc1OCC` the Potency was “inactive”.
With `O=C(NC1CCCc2c1cnn2-c1ccc(F)cc1F)c1ccncc1` (stereo not given) the Potency was 1.41 µM (active).
With `Cc1ccc(NC(=O)c2ccc(CN3CCN(C)CC3)cc2)cc1Nc1nc(-c2cccnc2)cs1` the Potency was “inactive”.
With `CCOc1ccc(CCNC(=O)c2cccs2)cc1OCC` the Potency was “inactive”.
With `O=C(NC1CCCCC1)NC1(C(=O)N2CCCC2)CCCCC1` the Potency was “inactive”.
With `O=C(NC1CCCc2c1cnn2-c1ccc(F)cc1F)c1ccc(F)cc1` (stereo not given) the Potency was 14.1 µM (active).
